{"source": "PubChem BioAssay AID868", "about": "(SRMLSC, 2007)", "note": "In all, about 190,000 compounds went through this assay and about 3,500 (1.8%) were called active. Many of the other results were omitted from the sample, so actives are more common in it than they were. A number with no mark means an inactive call.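 The calls were made as follows: active = inhibition above a set limit, 3 SD over mean compound inhibition (cut at about 8.4% in these data); inactive = the rest.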", "data": [{"assay": "RAM signaling blockers in budding yeast – dse1pr::URA3 reporter, 5-FOA selection, primary screen (AID 868);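 also: 0% = DMSO-only wells with no growth and 100% = 10 µM 1-NA-PP1 full growth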", "settings": "S. cerevisiae dse1pr::URA3 reporter, 5-FOA growth OD615, 2 d; at 50 µM; active compounds read high; analog-sensitive cbk1-as2 kinase mutant strain", "values": [{"smiles": "CCOC(=O)C1(CC2CCCCO2)CCN(Cc2nc(-c3cccs3)oc2C)CC1", "note": "(centres undefined)", "inhibition": "0.26%"}, {"smiles": "COc1ccc(NC(=O)COC(=O)CNC(=O)C2CCCCC2)cc1", "inhibition": "0.13%"}, {"smiles": "Cc1nn(-c2ccccn2)c2c1C(c1ccncc1)C1=C(CC(C)(C)CC1=O)N2", "note": "(centres undefined)", "inhibition": "-0.66%"}, {"smiles": "C=CCN(CC=C)C(=O)COC(=O)c1n[nH]c2ccccc12", "inhibition": "2.26%"}, {"smiles": "COc1ccc(C(=O)/C=C/c2ccc(OC3CSC3)cc2)cc1", "inhibition": "9.21% (active)"}, {"smiles": "CN(CCc1cnn(C)c1)Cc1cn(C)nc1-c1ccccc1F", "inhibition": "0.12%"}, {"smiles": "CCO/N=C(/C)c1c(O)cc(-c2ccccc2)n(-c2ccccc2)c1=O", "inhibition": "4.11%"}, {"smiles": "O=C(COc1cccc2ccccc12)Nc1cc(S(=O)(=O)N2CCOCC2)ccc1N1CCOCC1", "inhibition": "3.39%"}, {"smiles": "Cc1ccc2[nH]c(C)c(CCNC(=O)NC3CCCCC3)c2c1", "inhibition": "1.04%"}, {"smiles": "O=C1/C(=C/c2ccc3c(c2)OCO3)CCC/C1=C\\c1ccc2c(c1)OCO2", "inhibition": "11.6% (active)"}, {"smiles": "CC1=C(C(=O)Nc2ccccc2)C(c2ccco2)C(C#N)=C(SCC(N)=O)N1", "note": "(centres undefined)", "inhibition": "-0.14%"}, {"smiles": "O=C(/C=C/c1ccc2c(c1)OCO2)NCc1cn2cc(Cl)ccc2n1", "inhibition": "3.64%"}, {"smiles": "Cc1ccc2[nH]cc(CCCN3C(=O)c4ccccc4C3=O)c2c1", "inhibition": "8.46% (active)"}, {"smiles": "O=C(c1ccc(Cl)c([N+](=O)[O-])c1)N1CCN(c2ccccc2)CC1", "inhibition": "-1.05%"}, {"smiles": "O=C(COC(=O)CC1CC2CCC1C2)NC(=O)NC1CCCC1", "note": "(centres undefined)", "inhibition": "0.76%"}, {"smiles": "COc1ccc(Cl)cc1NC(=O)NC(C)C(C)(C)C", "note": "(centres undefined)", "inhibition": "12.8% (active)"}, {"smiles": "COc1ccc(CCN2C(=O)c3[nH]nc(-c4ccccc4O)c3C2c2ccc(C)cc2)cc1OC", "note": "(centres undefined)", "inhibition": "1.8%"}, {"smiles": "COc1ccc(-c2[nH]ncc2CN(C)Cc2cc(C)[nH]n2)c(F)c1", "inhibition": "0.37%"}, {"smiles": "CC1CC(C)(C)NC(=S)N1CCC(=O)N1CCN(Cc2ccccc2)CC1", "note": "(centres undefined)", "inhibition": "-0.49%"}, {"smiles": "Cc1ccccc1NS(=O)(=O)CCCCC(Cl)(Cl)Cl", "inhibition": "1.86%"}, {"smiles": "C/C(=N\\NC(=O)NC1CCCCC1)c1ccc(OC(F)F)cc1OC(F)F", "inhibition": "0.62%"}, {"smiles": "COc1ccc(C2OCC3(CO2)SC(=O)NC3=O)cc1OC", "note": "(centres undefined)", "inhibition": "0.64%"}, {"smiles": "CCSc1nnc(-c2cc3c(s2)-c2ccccc2CC3)o1", "inhibition": "2.39%"}, {"smiles": "O=C(CSc1nc2ccccc2[nH]1)N/N=C/C=C\\c1ccccc1[N+](=O)[O-]", "inhibition": "0.9%"}, {"smiles": "COc1ccccc1NC(=O)CSc1nc2sc(C)c(C)c2c(=O)n1Cc1ccco1", "inhibition": "4.61%"}, {"smiles": "COC(=O)Cc1csc(Nc2c(C)n(C)n(-c3ccccc3)c2=O)n1", "inhibition": "1.09%"}, {"smiles": "Cc1ccccc1-c1nc(CS(=O)(=O)CC(=O)N2CCc3ccccc3C2)c(C)o1", "inhibition": "3.54%"}, {"smiles": "Cc1ccc(-c2csc(NC(=O)c3cccs3)n2)cc1", "inhibition": "3.07%"}, {"smiles": "COc1ccc(NC(=O)Cn2c(=O)n(Cc3ccco3)c(=O)c3ccccc32)cc1", "inhibition": "2.68%"}, {"smiles": "CCN(CC(=O)NC(=O)NCc1ccccc1)Cc1nc2ccccc2c(=O)[nH]1", "inhibition": "0.8%"}, {"smiles": "CCOC(=O)c1sc2nc(CSCC(=O)OCc3ccc(C(=O)OC)o3)[nH]c(=O)c2c1C", "inhibition": "12.6% (active)"}, {"smiles": "COc1cc(OC)cc(C(=O)Nc2ccc(S(=O)(=O)Nc3cc(C)on3)cc2)c1", "inhibition": "3.99%"}, {"smiles": "O=C(NNC(=S)NCc1ccccc1)c1ccc(OC(F)F)cc1", "inhibition": "1.5%"}, {"smiles": "O=C(/C=C/c1ccccc1)c1ccccc1O", "inhibition": "-0.67%"}, {"smiles": "COc1ccc(CCNC(=O)CCn2c(=O)c3ccccc3n(CC(=O)NCC3CCCO3)c2=O)cc1OC", "note": "(centres undefined)", "inhibition": "4.36%"}, {"smiles": "COc1ccc(C(=O)CSc2nnc(COc3ccccc3)n2Cc2ccco2)cc1", "inhibition": "9.29% (active)"}, {"smiles": "Cc1ccc(-c2cc(C(=O)N/N=C/C=C/c3ccccc3)n[nH]2)o1", "inhibition": "2.69%"}, {"smiles": "Cc1[nH][nH]c(=O)c1N=Nc1ccccc1", "inhibition": "2.99%"}, {"smiles": "CCOC(=O)c1c(NC(=O)CNC2CCCc3ccccc32)sc(C(N)=O)c1C", "note": "(centres undefined)", "inhibition": "3.87%"}, {"smiles": "COc1ccc([N+](=O)[O-])cc1NC(=O)CCc1ccccc1", "inhibition": "0.95%"}, {"smiles": "O=C(NN1C(=O)C2C3C=CC(O3)C2C1=O)c1ccncc1", "note": "(centres undefined)", "inhibition": "2.74%"}, {"smiles": "Cc1cc2[nH]ncc2cc1NC(=S)NC(=O)c1ccccc1", "inhibition": "3.3%"}, {"smiles": "COCCCNC(=O)/C=C/c1ccc(OCc2c(F)cccc2Cl)cc1", "inhibition": "0.89%"}, {"smiles": "COc1ccc(Sc2nc(-c3ccccc3)ncc2OC)cc1", "inhibition": "4.55%"}, {"smiles": "CN1CCN(c2ccc(NC(=O)COc3ccc(Cl)cc3Cl)cc2)CC1", "inhibition": "1.03%"}, {"smiles": "Cc1ccc(C(=O)c2c(NC(=O)c3ccncc3)sc3c2CCCC3)cc1", "inhibition": "1.55%"}, {"smiles": "Cc1ccc(-n2c(O)c(C=Nc3ccc(S(=O)(=O)Nc4ncccn4)cc3)c3ccccc3c2=O)cc1C", "inhibition": "7.54%"}, {"smiles": "Cc1ccsc1C1C(C#N)=C(N)OC2=C1C(=O)CC(C)(C)C2", "note": "(centres undefined)", "inhibition": "1.24%"}, {"smiles": "COc1ccc(OC)c(-n2c(=S)[nH]c3cc(C(=O)N4CCCCC4)ccc3c2=O)c1", "inhibition": "8.46% (active)"}, {"smiles": "Cc1cc(C)cc(C(=O)N(CCc2ccccc2)C2=CC3CCC(C2)N3C)c1", "note": "(centres undefined)", "inhibition": "0.13%"}, {"smiles": "CC1=C/C(=N\\S(=O)(=O)c2ccccc2)C(C(C)C)=CC1=O", "inhibition": "3.57%"}, {"smiles": "CCCCN(C(=O)c1ccc(OC(F)(F)F)cc1)c1c(N)n(CCC)c(=O)[nH]c1=O", "inhibition": "1.93%"}, {"smiles": "CCOC(=O)CSc1nc2c(c(=O)n(C)c(=O)n2C)n1Cc1ccccc1F", "inhibition": "5.16%"}, {"smiles": "O=c1c([N+](=O)[O-])cccn1Cc1ccc(F)cc1Cl", "inhibition": "-0.54%"}, {"smiles": "O=C(Nc1nc(-c2cccnc2)cs1)c1ccccc1F", "inhibition": "-0.37%"}, {"smiles": "COc1cccc(NC(=O)CN(C)C(C)C(=O)Nc2ccc(C#N)cc2)c1", "note": "(centres undefined)", "inhibition": "1.87%"}, {"smiles": "CC(C)Oc1ccccc1C(=O)NC(CO)C(=O)O", "note": "(centres undefined)", "inhibition": "1.42%"}, {"smiles": "COCCN1C(=O)N[C@@H](c2ccccc2)C(C(=O)OC)=C1C", "inhibition": "0.8%"}, {"smiles": "O=C(NCCOc1ccccc1Cl)C(=O)Nc1ccccc1", "inhibition": "4.17%"}, {"smiles": "COC(=O)c1ccc(NC(=S)Nc2cccc(C)n2)cc1", "inhibition": "3.21%"}, {"smiles": "COc1ccc(C(=O)Oc2cc(/C=N/NS(=O)(=O)c3ccc(C)cc3)ccc2OC)cc1", "inhibition": "5.34%"}, {"smiles": "Cc1ccc(N(C(=O)C(F)(F)F)C(C(=O)NC2CCCCC2)c2ccncc2)cc1C", "note": "(centres undefined)", "inhibition": "4.82%"}, {"smiles": "O=C(Cc1cccc2ccccc12)Nc1ccc2oc(-c3ccccc3)nc2c1", "inhibition": "1.7%"}, {"smiles": "O=C(NN=C1CCC(=NNC(=O)c2cccnc2)CC1)c1cccnc1", "inhibition": "1.46%"}, {"smiles": "CCN(CC(=O)NCc1cccs1)C(=O)c1ccccc1F", "inhibition": "1.03%"}, {"smiles": "O=C(NCc1ccccc1)C1=C[C@@H](C2CCCCC2)C[C@@H](OCc2ccc(CO)cc2)O1", "inhibition": "16.7% (active)"}, {"smiles": "C/C(=N\\Nc1nc(N2CCOCC2)nc(N2CCOCC2)n1)c1ccc([N+](=O)[O-])cc1", "inhibition": "1.78%"}, {"smiles": "CCN1CCN(C(=O)c2ccc(CN(c3ccc(C)c(C)c3)S(C)(=O)=O)cc2)CC1", "inhibition": "0.38%"}, {"smiles": "Cc1ccc(SCC(=O)c2cc(C)c(OC(=S)N(C)C)c(C)c2)cc1", "inhibition": "9.5% (active)"}, {"smiles": "CCc1ccc2nc3sc(C(=O)Nc4nnc(CC)s4)c(N)c3cc2c1", "inhibition": "8.98% (active)"}, {"smiles": "Cc1cc(C)c(C(N)=O)c(Cl)n1", "inhibition": "-0.5%"}, {"smiles": "Cc1cccc(N2C(=O)CC(SC(N)=Nc3ccccc3)C2=O)c1", "note": "(centres undefined)", "inhibition": "5.62%"}, {"smiles": "CCN(CC)CCNC(=O)c1sc2ncn(CC(=O)Nc3ccc(C)c(Cl)c3)c(=O)c2c1C", "inhibition": "0.37%"}, {"smiles": "Cc1nn(-c2ccccc2)c(Cl)c1/C=C/C(=O)c1ccc(O)cc1", "inhibition": "8.5% (active)"}, {"smiles": "Cc1ccc(C(=O)c2c(NC(=O)c3ccccc3)sc(C)c2C)cc1", "inhibition": "12.9% (active)"}, {"smiles": "N#C/C(=C\\C1=C(N2CCOCC2)C(=C\\c2ccccc2)/CC1)C(=O)Nc1ccccc1F", "inhibition": "11.8% (active)"}, {"smiles": "O=C(CSc1ccccc1)Nc1ccc(NC(=O)c2ccco2)cc1", "inhibition": "3.77%"}, {"smiles": "Cc1ccc(CN2CCN(Cc3cn(C)nc3-c3ccccc3)CC2CCO)o1", "note": "(centres undefined)", "inhibition": "0.52%"}, {"smiles": "CC(C)CCN1C(=O)c2ccc(C(=O)Nc3cccc(S(N)(=O)=O)c3)cc2C1=O", "inhibition": "9.03% (active)"}, {"smiles": "Cc1ccc(NC(=O)CN2CCCCC2)c2c1CC(C)(C)O2", "inhibition": "0.63%"}, {"smiles": "O=C(Nn1cnc2ccccc2c1=O)c1ccccc1", "inhibition": "1.22%"}, {"smiles": "COc1ccc(-c2noc(-c3ccc(C)cc3)n2)cc1", "inhibition": "7.68%"}, {"smiles": "O=C(CN1CCN(Cc2ccc(F)cc2Cl)C1=O)NCc1cccs1", "inhibition": "0.13%"}, {"smiles": "COc1ccc(-c2nn(-c3ccccc3)cc2/C=C\\C(=O)Nc2ccc(C(=O)O)cc2)cc1", "inhibition": "9.89% (active)"}]}]}
